Data on 16 compounds can be found in PubChem BioAssay (NCI).

Test systems include T-47D breast; BT-549 breast; MDA-MB-435 melanoma; SW-620 colon; MCF7 breast; HCT-116 colon; HCC-2998 colon; KM12 colon.
Common to all, as to assay: NCI-60 one-dose screen, 48 h (100 = growth as untreated, 0 = no growth, -100 = all killed)
Common to all, as to settings: 10 µM unless noted

This is part of a sample that, as a whole, favours compounds with a hit. Of some 83,000 tested, about 20% had one in any assay.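 Step 1: grow cells in 96-well plates. Step 2: add test compound at a single concentration. Step 3: incubate 48 h. Step 4: record percent growth.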 Unmarked numbers belong to inactive results. Calls of active or inactive are those of the source. The calls were made as follows: active = growth percent below 10; inactive = the rest.

Turning to `CC1(C)CC[C@]2(C(=O)N[C@H](CO)Cc3ccccc3)CC[C@]3(C)C(=CC[C@@H]4[C@@]5(C)CCCNC(C)(C)[C@@H]5CC[C@]43C)[C@@H]2C1`, the growth is 69.8% in the assay on T-47D breast; 89.9% in the assay on BT-549 breast; 73.4% in the assay with MDA-MB-435 melanoma; 79.8% in the assay with SW-620 colon; 83.9% in the assay on MCF7 breast; 44.4% in the assay on HCT-116 colon. Moreover, the figures for the growth in the assay on HCC-2998 colon and in the assay with KM12 colon were 56% and 96%, respectively.
In the case of `N#CC1CCc2c(c(-c3ccc4nc(N)sc4c3)nc3ccc4[nH]ncc4c23)C1` (stereo not drawn), the growth is 94% in the assay on T-47D breast; 65.5% with BT-549 breast; -2.8% (active) with MDA-MB-435 melanoma; 39.1% in the assay on SW-620 colon; 21.7% with MCF7 breast; 25.6% in the assay on HCT-116 colon. Moreover, the growth was 48.2% in the assay on HCC-2998 colon and 24.4% with KM12 colon.
Regarding `O=C1/C(=C\c2cccc3nccnc23)SC(=S)N1CCc1ccc(O)cc1`, the growth in the assay on T-47D breast is 82.5%; with BT-549 breast, 96%; in the assay on MDA-MB-435 melanoma, 97.4%; with SW-620 colon, 101%; in the assay on MCF7 breast, 94.4%; in the assay on HCT-116 colon, 92%. In addition, the growth with HCC-2998 colon was 116%; with KM12 colon, 97.1%.
With `Cc1ccc(NC(=O)Cn2c(Br)nc3c2c(=O)n(C)c(=O)n3C)cc1`, the growth in the assay on T-47D breast was -10.5% (active); in the assay with BT-549 breast it was 0.261% (active); with MDA-MB-435 melanoma, 54.2%; with SW-620 colon, 30%; in the assay on MCF7 breast, 13.2%; with HCT-116 colon, -21.5% (active). Further, the growth in the assay on HCC-2998 colon was 83.7%; in the assay with KM12 colon it was 63.8%.
For `CC1=C(C(=O)Nc2ccccc2)C(c2ccc3c(c2)OCO3)NC(=S)N1` (stereo not drawn), the growth is 101% in the assay with T-47D breast; 88.1% with BT-549 breast; 103% in the assay on MDA-MB-435 melanoma; 107% with SW-620 colon; 99.8% with MCF7 breast; 93.2% with HCT-116 colon. Besides, the growth with HCC-2998 colon was 109%; with KM12 colon, 103%.
As to `CN1CCN(c2ccc3nc4c(nc3c2C(F)(F)F)C(=O)c2ncccc2C4=O)CC1`, the growth with T-47D breast was -28.4% (active); in the assay with BT-549 breast, -97% (active); with MDA-MB-435 melanoma, -91.8% (active); with SW-620 colon, 4.71% (active); in the assay with MCF7 breast, -57% (active); in the assay with HCT-116 colon it was 0.984% (active). Besides, the growth in the assay with HCC-2998 colon was -26.9% (active); with KM12 colon it was 13%.
On to `O=C(O)COc1ccc(Cl)c(Cl)c1`, for which the growth is 95.7% in the assay with T-47D breast; 120% in the assay with BT-549 breast; 104% in the assay with MDA-MB-435 melanoma; 109% in the assay on SW-620 colon; 108% in the assay with MCF7 breast; 109% with HCT-116 colon. Moreover, the growth in the assay on HCC-2998 colon was 106%; in the assay on KM12 colon it was 110%.
In the case of `COc1ccc(/C(C)=C(/c2ccc(OCCCN(C)C)cc2)c2ccc(OC(=O)c3ccccc3)cc2)cc1`, the growth in the assay with T-47D breast is 49.7%; in the assay on BT-549 breast, 87%; with MDA-MB-435 melanoma, 85%; in the assay with SW-620 colon it was 88.8%; in the assay on MCF7 breast it was 31%; in the assay with HCT-116 colon, 48.6%. For the same compound, the growth with HCC-2998 colon is 88.3%; in the assay on KM12 colon, 75.2%.
With `C#CCNC(=O)[C@]1(C)CCC[C@@]2(C)[C@H]1CC=C1C=C(C(C)C)CC[C@@H]12`, the growth in the assay with T-47D breast was 85.2%; in the assay with BT-549 breast it was 100%; in the assay on MDA-MB-435 melanoma, 104%; with SW-620 colon it was 109%; in the assay on MCF7 breast it was 85.6%; with HCT-116 colon, 107%. Moreover, the growth in the assay on HCC-2998 colon and in the assay with KM12 colon was 100% in each case.
In the case of `O=C1/C(=C/c2ccccc2F)CN(C(=O)C(Cl)Cl)C/C1=C\c1ccccc1F`, the growth with T-47D breast was -7.38% (active); in the assay on BT-549 breast, -46.5% (active); in the assay with MDA-MB-435 melanoma, -56.8% (active); with SW-620 colon, -76.9% (active); with MCF7 breast, -49% (active); in the assay on HCT-116 colon, -90.3% (active). In addition, the growth was -76.9% (active) in the assay with HCC-2998 colon and -51.7% (active) in the assay with KM12 colon.
On to `CN1CCN(Cc2ccc(NC(=O)c3cncc(C#Cc4cnc5ccc(Cl)nn45)c3)cc2C(F)(F)F)CC1`, for which the growth in the assay with T-47D breast was 10.4%; in the assay with BT-549 breast, -6.27% (active); in the assay on MDA-MB-435 melanoma, -10.4% (active); in the assay with SW-620 colon it was -2.63% (active); with MCF7 breast, -2.36% (active); with HCT-116 colon it was -12.6% (active). Moreover, the growth in the assay on HCC-2998 colon was -24.4% (active); with KM12 colon, -0.151% (active).
Consider `O=C(/C=C/c1ccccc1)c1ccc(Nc2nc(Nc3ccc(F)cc3)nc(Nc3ccc(Cl)cc3)n2)cc1`, for which the growth with T-47D breast is 62.1%; in the assay on BT-549 breast it was 101%; with MDA-MB-435 melanoma, 95.7%; with SW-620 colon, 90.4%; with MCF7 breast, 30.2%; in the assay on HCT-116 colon, 49.6%. The growth was 70.8% in the assay with HCC-2998 colon and 91.6% with KM12 colon.
As for `COc1ccc(Cn2cc(C(=O)N=Nc3c(O)[nH]c4c(C)cccc34)nn2)cc1`, the growth in the assay with T-47D breast was 81%; with BT-549 breast it was 103%; in the assay on MDA-MB-435 melanoma, 82%; with SW-620 colon it was 57.5%; in the assay on MCF7 breast, 84.9%; in the assay with HCT-116 colon, 7.11% (active). Besides, the growth is 101% with HCC-2998 colon and 95.6% with KM12 colon.
In the case of `CCc1ccc(CCC(=O)Nc2ncc(Cc3ccccc3)s2)o1`, the growth is 42.5% in the assay on T-47D breast; 63.5% in the assay with BT-549 breast; -54.8% (active) with MDA-MB-435 melanoma; 28% in the assay on SW-620 colon; 18.7% in the assay on MCF7 breast; 23.4% with HCT-116 colon. The results for the growth in the assay on HCC-2998 colon and with KM12 colon were 35.6% and 18.4%, respectively.
`CCSc1oc(C)nc1[P+](c1ccccc1)(c1ccccc1)c1ccccc1`: the growth in the assay on T-47D breast is 14.6%; with BT-549 breast it was 12.4%; in the assay with MDA-MB-435 melanoma it was 25.3%; with SW-620 colon it was 32.9%; in the assay on MCF7 breast, 13.7%; with HCT-116 colon, 14.4%. Also, the growth in the assay with HCC-2998 colon is 29.5%; in the assay with KM12 colon, 8.25% (active).
`Cn1cc(-c2nn3cc(-c4cccs4)nc3s2)c2cc(F)ccc21`: the growth is 45% with T-47D breast; 43.1% with BT-549 breast; -43.4% (active) with MDA-MB-435 melanoma; 12.4% in the assay with SW-620 colon; 21.4% in the assay with MCF7 breast; 14.2% in the assay on HCT-116 colon. The growth in the assay with HCC-2998 colon is 66.8%; in the assay with KM12 colon, 22.2%.
